Compounds with a hit are over-represented: about 1.7% of the library has one in this group of screens.
GLP1R ag = activates the human GLP-1 receptor; HEK293 GLP-1R CRE-luciferase, luminescence, 4-6 h; cells express a hypersensitive GLP-1R form; Potency, µM (titrated, usually from 45.6 µM), without a hit: at the highest dose activation, actives largely listed as activators; actives 0.007% (n = 380,000); further: % of control where 0% means no effect
Target sequence (P43220 whole entry, looked up): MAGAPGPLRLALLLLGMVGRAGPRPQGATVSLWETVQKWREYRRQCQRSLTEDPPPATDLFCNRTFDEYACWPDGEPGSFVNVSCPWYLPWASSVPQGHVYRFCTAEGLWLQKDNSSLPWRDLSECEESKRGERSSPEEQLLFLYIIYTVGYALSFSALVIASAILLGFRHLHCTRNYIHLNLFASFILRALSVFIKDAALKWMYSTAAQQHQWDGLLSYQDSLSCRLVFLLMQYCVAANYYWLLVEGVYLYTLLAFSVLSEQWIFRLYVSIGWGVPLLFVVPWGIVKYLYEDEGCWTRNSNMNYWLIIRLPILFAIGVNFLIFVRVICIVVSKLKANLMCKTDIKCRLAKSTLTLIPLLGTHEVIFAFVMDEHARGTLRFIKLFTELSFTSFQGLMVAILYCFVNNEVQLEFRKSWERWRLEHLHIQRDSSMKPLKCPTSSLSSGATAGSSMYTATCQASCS
GLP1R cytotox = cytotoxicity counter-screen for GLP-1 receptor inverse agonists | HEK293 cAMP-luciferase reporter cells, luminescence, 24 h | Potency, µM (top dose mostly 38.3 µM), inactives show at the top dose activity change, negative = inhibition, hits mostly inhibitors | actives 0.13% (n = 410,000) | AID 624418;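 further: loss of luciferase light is scored as toxicity; on the % scale 0 is the no-effect control and ±100 the full control effect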
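Quantitative HTS format, 1536 wells, 200 cells/uL seeded. Compounds: 23 nL, 24 h, 37 °C. Detection: luciferase reagent, luminescence at 12 min RT; decreased signal taken as cytotoxic.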
PTHR1 agonist = PTHR1 (human) receptor agonism. HEK293 GP2 PTHR1 cells, GloSensor cAMP luminescence, 1 h. Q03431. AID 743266. Potency, µM (series often up to 115 µM), inactives show at the top dose activation, most hits filed as activators. actives 0.075% (n = 410,000); further: nearly all actives have a fitted effect of over 55% in size
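HEK-293-derived GP2 cells expressing PTHR1 and a GloSensor cAMP reporter, 3,000/well, plated overnight, given luciferin plus IBMX (each 0.5 mM as added) for 1 h at 37 °C, then compound for 1 h at 37 °C. Luminescence was read after 15 min at room temperature.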
GLP1R inv ag = GLP-1 receptor (human) inverse agonism | P43220 | HEK293 GLP-1R CRE-luciferase, luminescence, 24 h; GLP-1R form is constitutively active | Potency, µM (doses to about 38.3 µM), inactives show at the highest dose activity change, negative = inhibition, hits mostly inhibitors | actives 1.6% (n = 410,000) | AID 624417; further: on the % scale 0 is the no-effect control and ±100 the full control effect; nearly all actives have a fitted effect of over 55% in size
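Inverse agonism was detected as reduced cAMP-driven luciferase luminescence after 24 h compound treatment. The cells were HEK293 clones expressing constitutively active human GLP-1R with the reporter. Reporter-only and GPR119 cell lines served as counterscreen controls.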
Numbers without * were called inactive; i = inactive; ? = inconclusive; nt = no result shown; ! = not confirmed by another sample; [ ] = another dose, or the depositor's remark. The call rests on the fitted dose curve; in most records, active means well fitted curve in the direction sought with a large enough effect; inconclusive means small, poorly fitted or top-dose-only effect, or another doubt; inactive means no such curve, though single readings can be large; an effect the other way counts as inactive or inconclusive. Potency means the concentration at half of the fitted maximal effect.

SMILES	GLP1R ag	GLP1R cytotox	PTHR1 agonist	GLP1R inv ag
CCOc1ccc(/C=N/NS(=O)(=O)c2ccc(C)cc2)cc1OC	7%	0%	-39%	20%
Cc1ccccc1CC1(CO)CCCN(Cc2ccn[nH]2)C1 (configuration not stated)	6%	-3%	i	?
CCOCCOC(=O)c1ccc(NC(=O)/C=C/c2ccc(OC)c(OC)c2)cc1	nt	14%	-31%	?
CCCOc1ccc(-c2nc(N3CCN(CC)CC3)c3ccccc3n2)cc1	13%	-28%	-18%	7.9µM*
CCNC(=O)CON=C1c2ccccc2-c2ccccc21	?	-12%	-3%	?
O=C(Nc1cccc(Cl)c1)Nc1cccc(C(=O)O)c1	-4%	-6%	-30%	?
CC1(C)CC2CC(C)(CN2C(=O)c2ccc([N+](=O)[O-])cc2[N+](=O)[O-])C1 (configuration not stated)	9%	2%	i	2%
CCCCOCC(O)Cn1c(C)nc2ccccc21 (configuration not stated)	-2%	-13%	9%[57.5 µM]	-29%
O=C(Nc1ccc(Cn2cccn2)cc1)c1ccc(COc2cccc(Br)c2)cc1	1%	-3%	-47%[57.5 µM]	5µM*
CC(Sc1nnc(C2CC2)n1N)C(=O)NC1CCCCC1C (configuration not stated)	-11%	11%	i	10%
CC(C)(C)c1nnc(N/N=C/c2cc(Br)ccc2O)n(N)c1=O	-18%	?	-31%	3.5µM*
O=C(N/N=C/c1ccccc1)c1sccc1OCc1ccc(F)cc1	11%	-20%	-36%[57.5 µM]	8.9µM*
COc1cccc(CNC(=O)Cn2nc3c(cc2=O)CCCC3)c1OC	nt	23%	i	1%
CN(C)C(=O)CN1C(=O)NC2(CCCc3ccccc32)C1=O (configuration not stated)	5%	7%	?	-5%
O=C(NCc1ccc(F)cc1)C1CCN(C(=O)c2ccc(-n3ccc4ccccc43)s2)CC1	nt	-16%	-79%	6%
COc1cc(C2C3=C(CC(C)(C)CC3=O)N(C)C(=O)N2C)cc(OC)c1OC (configuration not stated)	-10%	8%	i	65%
CCOC(=O)c1c(NC(=O)COc2ccc(Br)cc2)sc(C(C)=O)c1C	nt	0%	i	9%
COc1cccc(NC(=O)CN(C)C(=O)c2cc(-c3ccccc3)nc3ccccc23)c1	-10%	?	i	?
COc1ccc(-c2csc(N(CCCN(C)C)C(=O)c3ccccc3C)n2)cc1	-3%	?	i	2.8µM*
O=C(COc1ccccc1)Nc1ccc(C(=O)OCc2cc(=O)n3nc(C4CC4)sc3n2)cc1	nt	-3%	-13%	7%
CC1CCCC(C)N1CCCNC(=O)c1cc2c(s1)-c1ccccc1OC2 (configuration not stated)	5%	-12%	-17%	2µM*
O=C(Nc1ccccc1)c1ccc2c(c1)CCN2S(=O)(=O)c1ccccc1	-9%	0%	-10%	?
Cn1c(SCC(=O)NNC(=O)Cc2ccccc2)nc2ccccc2c1=O	-7%	4%	i	0%
CO[C@H]1C[C@@H]2CC[C@@H](C)[C@@](O)(O2)C(=O)C(=O)N2CCCC[C@H]2C(=O)O[C@H]([C@H](C)C[C@@H]2CC[C@@H](O)[C@H](OC)C2)CC(=O)[C@H](C)/C=C(\C)[C@@H](O)[C@@H](OC)C(=O)[C@H](C)C[C@H](C)/C=C/C=C/C=C/1C	5%	nt	nt	nt
O=C(CSc1nnc(Cc2cccs2)n1C1CCCCC1)N1CCCc2ccccc21	1%	?	-10%[57.5 µM]	3.5µM*
SMILES	GLP1R ag	GLP1R cytotox	PTHR1 agonist	GLP1R inv ag
Cc1ccsc1/C=N\NC(=O)c1n[nH]c2c1CCC2	-21%	?	-32%	2.8µM*
COc1ccc(-c2ocnc2C(=O)NCc2nn(-c3ccccc3)nc2C)cc1	5%	3%	-48%	10µM*
CCc1ccc(/C=C2\SC(=S)N(CCCC(=O)N3CCN(C)CC3)C2=O)cc1	2%	?	i	10µM*
Cc1ccc(-n2nnnc2SCC(=O)NC2CCCc3ccccc32)cc1 (configuration not stated)	-1%	-7%	-10%	10µM*
Cc1ccc(O)c(CN(C)Cc2cc(C)ccc2O)c1	6%	-21%	i	13µM*
O=S(=O)(NC1c2cccc3cccc(c23)C1N1CCN(CCO)CC1)c1ccccc1 (configuration not stated)	-18%	?	-11%[57.5 µM]	?
OC1(c2ccccc2)CC(c2ccccc2)c2ccccc2O1 (configuration not stated)	1%	?	-36%	11µM*
CC(C)(C)C(=O)OCCNc1nc(-c2ccccc2)nc2ccccc12	-10%	?	-33%	13µM*
CN1CCN(c2ccc3c(c2)C2CC3CCN2C(=O)OCc2ccccc2)CC1 (configuration not stated)	30%	0%	i	10µM*
CCN(C(=O)CSc1nc2ccccc2nc1Cc1ccc(F)cc1)c1cccc(C)c1	nt	0%	-4%	14%
COc1cc(-c2cc(C(=O)Nc3ccc(S(=O)(=O)NCc4ccco4)cc3)c3ccccc3n2)cc(OC)c1OC	2%	-11%	i	2µM*
COc1ccc(-c2nn(-c3ccccc3)cc2/C=N/Nc2ccc3ccccc3n2)cc1OC	17%	13µM*	-19%	?
Cc1cc(C)c(OCCCNCc2ccccc2)c(Br)c1	-3%	?	8%	?
NC(=S)NN=C1c2cc(OCCN3CCOCC3)ccc2-c2ccc(OCCN3CCOCC3)cc21	-7%	1.4µM*	-56%	7.9µM*
COc1ccc(/C=C2\SC(=S)N(CCCC(=O)N3CCN(C)CC3)C2=O)cc1	3%	?	19%	?
CC(=Nc1ccc(C)cc1)c1sc2ccccc2c1O	-7%	137%	11%	13µM*
O=C(Nc1cccc(C(F)(F)F)c1)c1cccnc1N1CCCC1	16%	10%	i	11µM*
CCOC(=O)c1cc(-c2ccccc2C)nn1CC1CC(c2ccc(OC)cc2)=NO1 (configuration not stated)	26%	2%	i	11µM*
CCC(=O)OC1CCC2C3CCc4cc(O)ccc4C3CCC12C (configuration not stated)	4%	nt	nt	nt
Cc1ccc(-c2nc(S(=O)(=O)c3ccc(C)cc3)c(N3CCCCC3)o2)cc1	nt	1%	-1%	-6%
COc1cc(C(=O)N2CCc3ccccc32)cc(OC)c1OC	-4%	-4%	i	-27%
Cc1cccc(NC(=S)N/N=C2/CCCCc3ccccc32)c1	0%	21%	i	?
O=C(c1cc2cc(Cl)ccc2oc1=O)N1CCCCCCC1	-2%	3%	-3%	-3%
CNc1ccccc1C(C)(C)c1cc(C)[nH]n1	-7%	-22%	-3%	?
CCn1cc2nc(SCc3cccc(C)c3)n(CCc3ccccc3)c(=O)c2n1	nt	-22%	-6%	7.9µM*
CCOC(=O)C1CCCN(C(=O)C(CCSC)NC(=O)COc2ccccc2)C1 (configuration not stated)	-10%	4%	i	31%

Assay outcomes from PubChem BioAssay.
